A number with no mark means an inactive call. Active and inactive are the calls of the source. Cut-off read from the data, not from the text of the source: active = inhibition above about 50%; inactive = the rest.
Target: Prolyl endopeptidase-like (Mus musculus) (UniProt Q8C167)
Experiment: mouse PREPL enzyme inhibition by screening hits – biochemical, gel-based competitive ABPP, fluorescence, HTS hits, PREPL inhibitor project (AID 624481)
Settings: purified mouse PREPL, at 20 µM, active compounds read high

Prolyl endopeptidase-like (Mus musculus), sequence (Q8C167 whole entry, looked up): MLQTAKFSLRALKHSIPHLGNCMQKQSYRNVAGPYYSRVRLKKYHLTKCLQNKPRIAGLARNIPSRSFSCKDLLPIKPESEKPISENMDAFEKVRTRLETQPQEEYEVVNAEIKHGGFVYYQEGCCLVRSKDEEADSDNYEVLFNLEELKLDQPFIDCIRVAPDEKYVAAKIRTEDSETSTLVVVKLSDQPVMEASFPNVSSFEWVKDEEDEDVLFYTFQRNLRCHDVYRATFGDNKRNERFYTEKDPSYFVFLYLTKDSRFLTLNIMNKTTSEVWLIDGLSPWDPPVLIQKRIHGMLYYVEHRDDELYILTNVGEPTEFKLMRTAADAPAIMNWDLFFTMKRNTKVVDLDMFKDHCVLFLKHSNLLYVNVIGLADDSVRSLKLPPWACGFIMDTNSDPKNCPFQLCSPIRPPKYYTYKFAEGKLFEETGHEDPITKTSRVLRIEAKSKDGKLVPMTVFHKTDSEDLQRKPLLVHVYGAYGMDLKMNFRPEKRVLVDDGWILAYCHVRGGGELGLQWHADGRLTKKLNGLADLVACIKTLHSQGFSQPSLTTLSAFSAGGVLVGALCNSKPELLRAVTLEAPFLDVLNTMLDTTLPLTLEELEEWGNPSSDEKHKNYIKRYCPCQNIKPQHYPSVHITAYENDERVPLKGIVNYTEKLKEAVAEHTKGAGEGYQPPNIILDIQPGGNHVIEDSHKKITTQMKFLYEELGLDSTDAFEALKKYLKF

Row | SMILES | inhibition
1 | c1ccc(-c2nc(N3CCCCCC3)c3ccccc3n2)nc1 | -104%
2 | CN1Cc2c(N3CCOCC3)nc3sc(C(=O)c4ccccc4)c(N)c3c2CC1(C)C | -32%
3 | COc1ccc(C)cc1Nc1n[n+](-c2ccccc2)c(-c2ccc(N(C)C)cc2)s1 | -72%
4 | COc1ccc(-c2c(-c3ccccc3)c(C(=O)C(=O)NCCCN(C)C)n3ccc4cc(OC)c(OC)cc4c23)cc1OC | -15%
5 | COc1ccc(N2CCN(C(=O)CN3C(=O)NC(C)(c4ccc5ccccc5c4)C3=O)CC2)cc1 (stereo unspecified) | -26%
6 | c1ccc(N2CCN(c3nc(NCc4ccco4)c4ccccc4n3)CC2)cc1 | 94% (active)
7 | C[C@H]1CN([C@@H](C)CO)C(=O)Cc2cc(NC(=O)CCN3CCOCC3)ccc2O[C@@H]1CN(C)Cc1ccc(Oc2ccccc2)cc1 | -27%
8 | COc1ccc(-[n+]2c(C)cc(/C=C3\Sc4ccccc4N3C)cc2C)cc1 | -11%
9 | Nc1nn(-c2ccccc2)c(N)c1N=Nc1cccc(F)c1 | 0%
10 | COc1cccc(N=Nc2c(N)[nH]n3c(=O)c4c(nc23)CCCC4)c1 | 93% (active)
11 | O=C1c2ccccc2C(=O)c2c1cccc2N1CCN(C/C=C/c2ccccc2)CC1 | -116%
12 | CN(C)c1ccc(C(CNC(=O)c2ccc(-c3ccccc3)cc2)N2CCOCC2)cc1 (stereo unspecified) | -7%
13 | C#CCOCCOCCOCCNc1nc(N2CCN(C(=O)[C@H](Cc3cc4ccccc4[nH]3)n3cc([C@@H](N)CC(C)C)nn3)CC2)nc(N2CCN(C(=O)[C@H](Cc3cc4ccccc4[nH]3)n3cc([C@@H](N)CC(C)C)nn3)CC2)n1 | -82%
14 | O=c1cc(-c2ccc(O)c(O)c2)oc2cc(O[C@@H]3O[C@H](CO)[C@@H](O)[C@H](O)[C@H]3O)cc(O)c12 | -12%
15 | C(=NNc1nc2ccccc2[nH]1)c1c[nH]c2ccccc12 | 36%
16 | CN(C)c1nc(-c2ccccn2)nnc1-c1ccccc1 | -28%

Row | SMILES | inhibition
17 | C#CCOCCOCCOCCNc1nc(N2CCN(C(=O)[C@H](CCCCN)n3cc([C@@H](N)CC(C)C)nn3)CC2)nc(N2CCN(C(=O)[C@H](Cc3cc4ccccc4[nH]3)n3cc([C@@H](N)Cc4ccc(O)cc4)nn3)CC2)n1 | -71%
18 | Cc1cc(NN=Cc2ccc(O)cc2)c2cccc(C)c2n1 | 1%
19 | CNc1oc(-c2ccccc2Cl)nc1P(=O)(c1ccccc1)c1ccccc1 | 10%
20 | COc1ccc(NC(=O)N2CCN(c3ccc([N+](=O)[O-])cc3)CC2)cc1OC | -40%
21 | CCC(=O)c1ccc2c(c1)N(CCCN(C)C)c1ccccc1S2 | 9%
22 | CC(C)C[C@@H]1CN=C(N)N1C[C@@H]1CCCN1C[C@@H](C(C)C)N1C[C@@H](Cc2ccccc2)N(CCc2ccc(Cl)c(Cl)c2)C1=N | -72%
23 | CC[C@@H](C)[C@@H]1CN([C@@H](CN2CCC[C@H]2CN2C(N)=NC[C@H]2C(C)C)C(C)C)C(=N)N1CCc1ccc(Cl)c(Cl)c1 | -64%
24 | COc1ccc(N2CCN(CCC(O)c3ccc4ccccc4c3)CC2)cc1 (stereo unspecified) | -79%
25 | C=CC[n+]1c(/C=C2\C=Cc3cc(C)ccc3N2CC)ccc2ccccc21 | -26%
26 | C#CCOCCOCCOCCNc1nc(N2CCN(C(=O)[C@H](Cc3cc4ccccc4[nH]3)n3cc([C@@H](N)C(C)CC)nn3)CC2)nc(N2CCN(C(=O)[C@H](CCCCN)n3cc([C@@H](N)CC(C)C)nn3)CC2)n1 (stereo partly specified) | -29%
27 | CN1CCN(CCCN2c3ccccc3Sc3ccc(Cl)cc32)CC1 | -90%
28 | CCN1/C(=C/c2ccc3ccc(C)cc3[n+]2CC)Sc2ccccc21 | -19%
29 | Cc1noc(C)c1S(=O)(=O)Nc1ccc2c(c1)C(=O)N([C@H](C)CO)C[C@H](C)[C@@H](CN(C)C(=O)Nc1ccc(C(F)(F)F)cc1)O2 | -1%
30 | CN(C)S(=O)(=O)c1cccc(-c2csc(=Nc3ccccc3)n2CCCN2CCOCC2)c1 | -41%
31 | C#CCOCCOCCOCCNc1nc(N2CCN(C(=O)CCCCCCCCCCNC(=O)[C@H]([C@@H](C)CC)n3cc(CCCCN=C(N)N)nn3)CC2)nc(N2CCN(C(=O)CCCCCCCCCCNC(=O)[C@H](CO)n3cc(CCCCCN)nn3)CC2)n1 | -38%

Reference: PubChem BioAssay AID624481 (The Scripps Research Institute Molecular Screening Center, 2012)
